The text below walks through data of PubChem BioAssay (NCI).

Values joined by “and” are separate entries in the source; they are usually repeats but may differ in a detail not shown here. Equal entries are not always repeated. Compounds without any hit were thinned out: in the full panel of roughly 83,000, 20% have a hit.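 How to read the values: 0–100, growth inhibition (40 = 60% inhibited); 0, no net growth; -100 to 0, cell death (-40 = 40% of starting cells died; -100 = all dead).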 Active and inactive are the calls of the source. The calls were made as follows: active = growth percent below 10; inactive = the rest.

Among the test systems are SR leukemia; RPMI-8226 leukemia; OVCAR-8 ovarian; OVCAR-5 ovarian; OVCAR-4 ovarian; SK-OV-3 ovarian; IGROV1 ovarian; OVCAR-3 ovarian; HS 578T breast; NCI/ADR-RES ovarian; T-47D breast; BT-549 breast; SW-620 colon; MCF7 breast; HCT-116 colon; HCC-2998 colon; KM12 colon; MDA-MB-435 melanoma.
What all share (assay): NCI-60 one-dose screen, 48 h (100 = growth as untreated, 0 = no growth, -100 = all killed)
Settings in all cases: 10 µM unless noted

Consider `O=C(CN1CCOCC1)N1CCOCC1`, for which the growth in the assay on SR leukemia is 94.5% (inactive) and 97.8% (inactive); in the assay on RPMI-8226 leukemia it was 96.3% (inactive) and 106% (inactive); with OVCAR-8 ovarian it was 109% (inactive) and 104% (inactive); with OVCAR-5 ovarian, 115% (inactive) and 91.5% (inactive); in the assay with OVCAR-4 ovarian it was 113% (inactive) and 114% (inactive); with SK-OV-3 ovarian, 110% (inactive) and 96.3% (inactive). The growth with IGROV1 ovarian was 117% (inactive) and 115% (inactive); with OVCAR-3 ovarian, 115% (inactive) and 128% (inactive); with HS 578T breast, 111% (inactive) and 106% (inactive); in the assay with NCI/ADR-RES ovarian it was 107% (inactive) and 114% (inactive); in the assay on T-47D breast, 110% (inactive) and 101% (inactive); in the assay on BT-549 breast, 96.9% (inactive). The growth in the assay on SW-620 colon was 105% (inactive) and 109% (inactive); in the assay on MCF7 breast, 110% (inactive) and 105% (inactive); in the assay on HCT-116 colon it was 104% (inactive) and 107% (inactive); with HCC-2998 colon it was 104% (inactive) and 105% (inactive); with KM12 colon, 110% (inactive) and 106% (inactive).

`CN(C)CCCNC1=C(Cl)C(=O)c2ccccc2C1=O`: the growth in the assay with SR leukemia is -18.8% (active); in the assay on RPMI-8226 leukemia, 65% (inactive) and 45.5% (inactive); with OVCAR-8 ovarian it was 68% (inactive) and -60.7% (active); in the assay on OVCAR-5 ovarian it was 98.4% (inactive) and 98.8% (inactive); in the assay on OVCAR-4 ovarian it was 17.7% (inactive) and -100% (active); with SK-OV-3 ovarian it was 88.9% (inactive) and 95.9% (inactive). Moreover, the growth in the assay on IGROV1 ovarian was -52.5% (active) and -98.8% (active); in the assay on OVCAR-3 ovarian it was 19.8% (inactive) and -44.6% (active); in the assay on HS 578T breast it was 9.81% (active); in the assay on NCI/ADR-RES ovarian, 103% (inactive) and 78.7% (inactive); in the assay with T-47D breast, 65.3% (inactive) and 32% (inactive); in the assay with BT-549 breast, 96.8% (inactive) and 93% (inactive). Besides, the growth in the assay with MDA-MB-435 melanoma is -88.6% (active) and -88.2% (active); in the assay on SW-620 colon, -63% (active) and -57.8% (active); with MCF7 breast, 45.4% (inactive) and 5.05% (active); in the assay with HCT-116 colon it was 47.2% (inactive) and 4.88% (active); in the assay with HCC-2998 colon, -0.125% (active) and -63.6% (active); in the assay with KM12 colon, 83.3% (inactive) and 40.7% (inactive).

In the case of `CCN(CC)C(=O)c1cccnc1`, the growth was 90.5% (inactive) with SR leukemia; 105% (inactive) in the assay on RPMI-8226 leukemia; 98.8% (inactive) in the assay with OVCAR-8 ovarian; 99.4% (inactive) in the assay on OVCAR-5 ovarian; 112% (inactive) in the assay with OVCAR-4 ovarian; 109% (inactive) in the assay on SK-OV-3 ovarian. For the same molecule, the growth was 130% (inactive) in the assay with IGROV1 ovarian; 109% (inactive) in the assay on OVCAR-3 ovarian; 108% (inactive) with HS 578T breast; 111% (inactive) with NCI/ADR-RES ovarian; 114% (inactive) in the assay on T-47D breast; 98.5% (inactive) in the assay on BT-549 breast. The growth with MDA-MB-435 melanoma was 97.9% (inactive); in the assay with SW-620 colon, 106% (inactive); in the assay on MCF7 breast, 108% (inactive); in the assay on HCT-116 colon, 105% (inactive); in the assay with HCC-2998 colon, 109% (inactive); with KM12 colon it was 104% (inactive).

`O=[N+]([O-])c1ccccc1N(S(=O)(=O)c1ccccc1)S(=O)(=O)c1ccccc1`: the growth with SR leukemia is 85.8% (inactive) and 101% (inactive); in the assay on RPMI-8226 leukemia, 85.4% (inactive) and 90.4% (inactive); in the assay with OVCAR-8 ovarian, 98.2% (inactive) and 95.6% (inactive); with OVCAR-5 ovarian, 105% (inactive) and 101% (inactive); with OVCAR-4 ovarian, 115% (inactive); in the assay on SK-OV-3 ovarian it was 109% (inactive) and 111% (inactive). The growth with IGROV1 ovarian is 99.2% (inactive) and 96.7% (inactive); in the assay on OVCAR-3 ovarian, 107% (inactive) and 93.5% (inactive); with HS 578T breast, 113% (inactive); with NCI/ADR-RES ovarian, 98.9% (inactive) and 86.3% (inactive); in the assay on T-47D breast, 105% (inactive) and 92.7% (inactive); in the assay with BT-549 breast, 106% (inactive). For the same molecule, the growth with MDA-MB-435 melanoma was 100% (inactive) and 98.1% (inactive); in the assay on SW-620 colon it was 102% (inactive) and 97.3% (inactive); in the assay with MCF7 breast it was 127% (inactive); in the assay on HCT-116 colon, 110% (inactive) and 91.4% (inactive); in the assay with HCC-2998 colon it was 101% (inactive) and 106% (inactive); with KM12 colon it was 96.1% (inactive) and 92% (inactive).

Take `Cc1cc(=O)[nH]c(O)c1C#N`: the growth in the assay on SR leukemia was 94.8% (inactive) and 122% (inactive); in the assay on RPMI-8226 leukemia it was 119% (inactive) and 332% (inactive); in the assay with OVCAR-8 ovarian it was 105% (inactive) and 101% (inactive); with OVCAR-5 ovarian, 93.7% (inactive) and 90% (inactive); in the assay with OVCAR-4 ovarian, 99.8% (inactive) and 104% (inactive); in the assay with SK-OV-3 ovarian, 105% (inactive) and 96.2% (inactive). Also, the growth is 100% (inactive) in the assay with IGROV1 ovarian; 112% (inactive) with OVCAR-3 ovarian; 120% (inactive) and 109% (inactive) in the assay with HS 578T breast; 106% (inactive) and 105% (inactive) in the assay with NCI/ADR-RES ovarian; 97.2% (inactive) and 91% (inactive) with T-47D breast; 100% (inactive) and 103% (inactive) with BT-549 breast. In addition, the growth in the assay with MDA-MB-435 melanoma was 101% (inactive) and 103% (inactive); in the assay with SW-620 colon, 102% (inactive) and 106% (inactive); in the assay with MCF7 breast, 97.3% (inactive) and 103% (inactive); with HCT-116 colon, 100% (inactive) and 96.2% (inactive); with HCC-2998 colon, 101% (inactive) and 100% (inactive); with KM12 colon, 108% (inactive) and 116% (inactive).
